The source of these data is PubChem BioAssay.

A short description of the assay: caspase-8 TRAIL sensitization, hit retest, confirmation, cell-based, NB7+caspase-8, with/without TRAIL, luminescence panel (AID 651596). The following applies: NB7 neuroblastoma + caspase-8, without TRAIL, luminescence viability, without TRAIL, mean of runs, at 10 µM.
For `Cc1ccc(NC(=O)C(=O)Nc2ccccn2)cc1`, the activity is 71.7%. For the compound `CCOC(=O)c1sc2nc(-c3ccccc3)ccc2c1N`, the activity was 66.1%. Take `Cc1cccc(NC(=S)N/N=C/c2ccc([N+](=O)[O-])s2)c1`: the activity is 36.1%. Next, `CN(C)CCNC(=O)c1cccc(-c2cnc3c(NC=O)cc(-c4cccc(C(F)(F)F)c4)cn23)c1`: 90.8%; `Cc1ccc(OCc2nc(-c3ccccn3)no2)c(Br)c1`: 56.6%.
